Assay results published in PubChem BioAssay (Tox21).
Records with an inconclusive call do not appear. Values without a mark were called inactive. Calls of active or inactive are those of the source. Calls follow the shape of the dose curve; as a rule, active = well fitted activation curve with a large enough effect in the repeat runs; inconclusive = weak or mixed curves; inactive = no such curve, though single readings can be large or run the other way.

Molecular target: Aryl hydrocarbon receptor (Homo sapiens) (UniProt P35869)
Sequence (P35869 whole entry, looked up): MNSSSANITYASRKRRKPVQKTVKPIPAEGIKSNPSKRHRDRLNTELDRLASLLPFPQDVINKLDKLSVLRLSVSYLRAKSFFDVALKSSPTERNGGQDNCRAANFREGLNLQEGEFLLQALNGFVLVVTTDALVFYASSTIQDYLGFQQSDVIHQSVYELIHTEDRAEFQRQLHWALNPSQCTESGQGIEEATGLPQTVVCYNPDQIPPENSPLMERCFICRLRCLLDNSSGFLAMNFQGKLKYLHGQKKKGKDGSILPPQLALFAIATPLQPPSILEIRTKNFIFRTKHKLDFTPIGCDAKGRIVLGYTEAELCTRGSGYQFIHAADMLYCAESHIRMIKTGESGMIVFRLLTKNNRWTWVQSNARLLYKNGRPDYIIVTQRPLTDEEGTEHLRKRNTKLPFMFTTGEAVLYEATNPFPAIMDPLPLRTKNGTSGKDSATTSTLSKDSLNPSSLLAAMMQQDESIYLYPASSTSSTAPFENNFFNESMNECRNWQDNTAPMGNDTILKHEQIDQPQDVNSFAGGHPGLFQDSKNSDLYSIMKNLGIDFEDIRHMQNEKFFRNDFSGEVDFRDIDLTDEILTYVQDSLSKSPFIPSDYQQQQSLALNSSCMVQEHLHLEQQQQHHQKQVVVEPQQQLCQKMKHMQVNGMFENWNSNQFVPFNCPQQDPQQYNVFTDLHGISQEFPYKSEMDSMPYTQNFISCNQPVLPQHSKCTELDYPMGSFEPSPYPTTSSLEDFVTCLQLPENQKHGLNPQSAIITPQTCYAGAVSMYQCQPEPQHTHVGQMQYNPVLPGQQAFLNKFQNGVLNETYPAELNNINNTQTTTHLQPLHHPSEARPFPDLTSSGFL
Test: qHTS assay to identify small molecule that activate the aryl hydrocarbon receptor (AhR) signaling pathway (AID 743085); also: nearly all actives have a fitted effect of over 15% in size;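 as to activation: HG2L7.5c1 human HepG2 liver cells with stably integrated DRE-driven firefly reporter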
Conditions: HepG2 AhR-luc (HG2L7.5c1), luciferase, 24 h; series mostly up to 70.3 µM; activation: at the top concentration
Text: U.S. Tox21 Program National Center for Advancing Translational Sciences [NCATS] NIH Chemical Genomics Center [NCGC] U.S. Environmental Protection Agency [EPA] National Institutes of Environmental Health Sciences [NIEHS] National Toxicology Program [NTP] U.S. Food and Drug Administration [FDA] Tox21 Assay overview: The Aryl hydrocarbon Receptor (AhR), a member of the family of basic helix-loop-helix transcription factors, is crucial to adaptive responses to environmental changes. AhR mediates cellular responses to environmental pollutants such as aromatic hydrocarbons through induction of phase I and II enzymes but also interacts with other nuclear receptor signaling pathways. A cell based HepG2-AhR-luc assay (HG2L7.5c1 cell line, developed by Dr. Michael S. Denison, University of California at Davis, was used to assess the activation of AhR. HepG2 (human hepatocellular carcinoma) cells were stably transfected with an Ah receptor-responsive firefly luciferase reporter gene plasmid containing 20 dioxin responsive elements and luciferase reporter gene. Increased luciferase activity can be used to identify the compounds that induce AhR activation.
Tox21 Assay Protocol Summary: 4000 cells in 5 uL/well were dispensed into white wall/solid bottom 1536-well plates using a Multidrop Combi (Thermo Fisher Scientific Inc., Waltham, MA) dispenser. After the assay plates were incubated at 37C for 5 h, 23 nL of compound or DMSO vehicle was transferred to the assay plates by a pintool station (Kalypsys, San Diego, CA). The plates were incubated at 37C for 24 hr. After 1 ul/well of CellTiter-Fluor reagent (Promega, Madison, WI) was added into the assay plates using a Flying Reagent Dispenser (FRD) (Aurora Discovery, CA), the assay plates were incubated at 37C for 30 min. The fluorescence intensity in the plates was measured using a ViewLux plate reader (PerkinElmer, Shelton, CT), followed by the addition of 4 uL of ONE-Glo Luciferase Assay reagent (Promega) using an FRD (Aurora Discovery). After the assay plates were incubated at room temperature for 30 min, luminescence intensity was measured using a ViewLux plate reader (Perkin Elmer).
% is scaled to controls: 0 for no effect and ±100 for the full control effect; potency is read from the fitted curve at half-maximal effect.

SMILES | activation | Potency
CCCCCCCCCCCCCCCBr | 0.364% | –
COCCOCCOCCOCCOC | 8.73% | –
CC(=O)N(O)CCCCCNC(=O)CCC(=O)N(O)CCCCCNC(=O)CCC(=O)N(O)CCCCCN | 0.179% [at 32.5 µM] | –
CN(C)CCCNCCCN | 2.22% | –
CC(Cc1cccc(C(F)(F)F)c1)NCCOC(=O)c1ccccc1 (stereo not given) | -1.23% | –
CCCCCCCCCCCCC(=O)O | -0.939% [at 95 µM] | –
O=C(CCN1CCN2CCCC2C1)N1c2ccccc2Sc2ccc(Cl)cc21 (stereo not given) | -1.29% | –
SC1CCCC1 | -2.31% | –
Cl/C(=C\n1cncn1)c1ccc(Cl)cc1Cl | 3.79% | –
O=C(O)[C@@H]1[C@H]2C[C@H]3c4[nH]c5ccccc5c4CCN3C[C@@H]2CC[C@@H]1O | – | 7.17 µM (active)
Cc1nc2ccccc2n1Cc1ccc(Cl)cc1 | -4.12% | –
CCCCCCCCCC=O | -0.945% | –
O=c1c2ccccc2nnn1CCl | 2.52% | –
CC(=O)OCCc1ccccc1 | -0.31% | –
CC(C)(C)C1CCCCC1O (stereo not given) | -0.777% | –
CCN(CC)CCNC(C(=O)OCCC(C)C)c1ccccc1 (stereo not given) | -1.18% | –
COc1ccc(C(C)=O)cc1 | -0.389% [at 95 µM] | –
O=C=NC1CCC(CC2CCC(N=C=O)CC2)CC1 (stereo not given) | -0.968% | –
O=C(O)C1CCC(C(=O)O)CC1 (stereo not given) | -0.257% | –
CCCCCOC(=O)c1ccc(O)cc1 | 10.9% [at 95 µM] | –

SMILES | activation | Potency
CNCC[C@@H](Oc1ccccc1C)c1ccccc1 | -0.353% | –
NCCCOCCOCCOCCCN | 2.71% | –
CCCCCC/C=C/C=O | 1.55% | –
CC(=O)OC/C=C/c1ccccc1 | -0.187% | –
CCN(CC)CCOc1ccc2c(c1)C(=O)c1cc(OCCN(CC)CC)ccc1-2 | 3.62% | –
CCc1nn(C2CCCCC2)c2cc(C3(C#N)CCC(C(=O)O)CC3)ccc12 (stereo not given) | -0.182% | –
CC[C@H](C)[C@@H](C(=O)O)n1sc2ccccc2c1=O | 5.08% | –
CN1CCC(=C2c3ccccc3CCc3sccc32)CC1 | 0.013% | –
NC[C@H]1O[C@H](O[C@H]2[C@H](O)[C@@H](O[C@H]3O[C@H](CO)[C@@H](O)[C@H](N)[C@H]3O)[C@H](N)C[C@@H]2N)[C@H](O)[C@@H](O)[C@@H]1O | 0.116% [at 8.47 µM] | –
CCCC(C)C | -0.612% [at 95 µM] | –
CN(C)CCCOc1nn(Cc2ccccc2)c2ccccc12 | -1.34% [at 32.5 µM] | –
C[C@H](CCC(=O)O)[C@H]1CC[C@H]2[C@@H]3[C@H](O)C[C@@H]4C[C@H](O)CC[C@]4(C)[C@H]3CC[C@]12C | – | inactive
CCCCCCCCCCCCCCCCCBr | -2.19% [at 32.5 µM] | –
C=CCCCCCC | -0.544% | –
CCN(CC)C(C)CN1c2ccccc2Sc2ccccc21 (stereo not given) | 1.13% [at 32.5 µM] | –
NCCCN(CCO)CCO | -1.36% | –
CCCCC(CC)COCCCN (stereo not given) | -0.272% | –
O=C1c2cccc(O)c2C(=O)c2c(O)cc(CO)cc21 | -1.29% | –
Cn1c(=O)c2c(ncn2CC(O)CO)n(C)c1=O (stereo not given) | -0.0336% [at 32.5 µM] | –
CCOC(=O)C1=NN(c2ccccc2)C(=O)C1 | 0.642% | –
